Source: PubChem BioAssay
Active and inactive are the calls of the source. Unless noted, the rule behind the calls is not given here.

Tests used:
[1] = resazurin metabolic signal in HepG2 cells – cell-based, resazurin fluorescence, 24 h, PK04 Diversity Set, profiling panel (AID 1172); details: HepG2 viability, higher = more signal; note: test concentration not given here
[2] = budding yeast growth changes without added modifier – OD600, strain BY4716, 24 h, basal condition, primary screen (AID 1173); details: S. cerevisiae BY4716 growth, OD600, 24 h; higher = more signal, called active from +8 up or from −8 down
[3] = viability profiling in MM1S myeloma cells – cell-based, resazurin fluorescence, basal, 24 h, PK04 Diversity Set, profiling panel (AID 1174); details: higher = more signal, called active from +8 up or from −8 down;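 note: MM1S multiple myeloma cell line; test concentration not given here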
[4] = target: Dihydroorotate dehydrogenase (quinone), mitochondrial (Plasmodium falciparum (isolate 3D7)) (UniProt Q08210); experiment: inhibition of P. falciparum DHODH – biochemical, C-terminal His tag, absorbance 600 nm, primary screen (AID 1175); details: PfDHODH enzyme, DCIP absorbance 600 nm; higher = more signal, called active from +8 up or from −8 down;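 note: recombinant parasite enzyme with a five histidine tag at its C terminus; test concentration not given here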
Sequence of Dihydroorotate dehydrogenase (quinone), mitochondrial (Plasmodium falciparum (isolate 3D7)) (Q08210 whole entry, looked up): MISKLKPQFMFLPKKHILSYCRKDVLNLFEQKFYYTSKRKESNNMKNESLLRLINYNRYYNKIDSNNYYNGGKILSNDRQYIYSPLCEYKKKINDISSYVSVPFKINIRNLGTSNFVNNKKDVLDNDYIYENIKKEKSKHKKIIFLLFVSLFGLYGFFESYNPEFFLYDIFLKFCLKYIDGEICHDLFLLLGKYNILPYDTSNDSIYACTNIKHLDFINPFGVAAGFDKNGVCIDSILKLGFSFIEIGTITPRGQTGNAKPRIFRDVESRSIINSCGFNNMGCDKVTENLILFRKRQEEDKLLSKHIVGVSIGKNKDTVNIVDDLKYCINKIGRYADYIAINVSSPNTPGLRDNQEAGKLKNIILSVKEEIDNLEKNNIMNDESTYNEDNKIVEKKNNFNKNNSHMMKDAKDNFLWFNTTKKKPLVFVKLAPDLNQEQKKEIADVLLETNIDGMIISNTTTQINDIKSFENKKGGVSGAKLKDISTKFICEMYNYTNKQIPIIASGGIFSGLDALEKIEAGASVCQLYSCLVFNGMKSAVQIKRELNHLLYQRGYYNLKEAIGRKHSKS

[5] = inhibition of PAO1 biofilm formation – strain PAO1, LB-PBS medium, absorbance 600 nm, primary screen (AID 1176); note: test concentration not given here; details: P. aeruginosa PAO1 growth/biofilm, A600, 12 h; higher = more signal
[6] = growth modulation of vineyard yeast isolate – strain RM11-1a, OD600, basal, 24 h, primary screen (AID 1177);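 note: cultures grown under basal conditions with no added stressor; test concentration not given here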; details: S. cerevisiae RM11-1a growth, OD600, 24 h; higher = more signal, called active from +8 up or from −8 down
[7] = growth of efflux-deficient E. coli DRC39 – strain DRC39, OD650, 24 h, E. coli filamentation inducers, primary screen (AID 1178);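 note: growth measured as culture turbidity by optical density at 650 nm; test concentration not given here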; details: E. coli DRC39 acrAB, higher = more signal, called active from +8 up or from −8 down
[8] = growth of efflux-deficient E. coli DRC39 – strain DRC39, OD650, 48 h, E. coli filamentation inducers, primary screen (AID 1179);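 note: screen aims at cell division blockers that make cells filament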; details: E. coli DRC39 delta-acrAB growth, higher = more signal, called active from +8 up or from −8 down
[9] = viability profiling in RPMI8226 myeloma cells – cell-based, resazurin fluorescence, basal, 24 h, PK04 Diversity Set, profiling panel (AID 1180); details: higher = more signal;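 note: RPMI8826 multiple myeloma cell line at 5000 cells per well; test concentration not given here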
[10] = target: E3 ubiquitin-protein ligase XIAP (Homo sapiens) (UniProt P98170); experiment: small molecules binding XIAP protein – biophysical, small-molecule microarray, fluorescence 635 nm, primary screen (AID 1181); details: higher = more signal;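 note: score merges 667 nm emission and signal to noise over triplicate slides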
Sequence of E3 ubiquitin-protein ligase XIAP (Homo sapiens) (P98170 whole entry, looked up): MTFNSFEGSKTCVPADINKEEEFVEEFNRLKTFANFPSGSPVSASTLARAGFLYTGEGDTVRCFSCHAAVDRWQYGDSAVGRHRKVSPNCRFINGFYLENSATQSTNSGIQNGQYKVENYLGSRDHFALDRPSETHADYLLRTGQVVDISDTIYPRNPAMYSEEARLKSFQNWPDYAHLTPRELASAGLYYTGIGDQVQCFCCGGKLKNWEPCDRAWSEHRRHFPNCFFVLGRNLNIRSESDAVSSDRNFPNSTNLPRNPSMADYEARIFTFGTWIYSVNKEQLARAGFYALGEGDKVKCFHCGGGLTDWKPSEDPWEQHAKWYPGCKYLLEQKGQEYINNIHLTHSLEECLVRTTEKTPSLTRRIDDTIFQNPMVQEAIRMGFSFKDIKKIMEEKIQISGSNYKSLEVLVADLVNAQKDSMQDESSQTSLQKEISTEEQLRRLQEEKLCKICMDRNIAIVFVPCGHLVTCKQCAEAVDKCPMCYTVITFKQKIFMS

| Structure (SMILES) | z-score [1] | z-score [2] | z-score [3] | composite z-score [4] | z-score [5] | z-score [6] | z-score [7] | z-score [8] | z-score [9] | composite z-score [10] |
| --- | --- | --- | --- | --- | --- | --- | --- | --- | --- | --- |
| O=C1OCCC/C=C\[C@H]2OC34C=CCN(Cc5ccccc5)C(=O)[C@H]3N(CCCCCCO)C(=O)[C@@H]4C12 (stereo not given in full) | 0.493 | -0.908 (inactive) | -0.549 (inactive) | -0.0805 (inactive) | -0.497 (inactive) | 0.692 (inactive) | 1.23 (inactive) | 1.58 (inactive) | 0.809 | -0.15 |
| COC(=O)C(CC#Cc1ccc2c(c1)[C@]1(C(=O)N2)[C@H](C(=O)O)[C@H]2C(=O)O[C@H](c3ccccc3)[C@H](c3ccccc3)N2[C@@H]1c1ccc(O)cc1)C(=O)OC | 0.0521 | 0.183 (inactive) | 0.395 (inactive) | -5.46 (inactive) | 1.03 (inactive) | 0.62 (inactive) | 0.569 (inactive) | -0.0012 (inactive) | -0.0124 | -0.165 |
| COc1ccc(CCNC(=O)[C@@]2(Sc3ccc(C)cc3)CC(=O)N(C3CCCCC3)[C@@H]2c2ccc(CO)cc2I)cc1 | 0.594 | 0.0658 (inactive) | 0.175 (inactive) | 0.43 (inactive) | 1.34 (inactive) | -0.382 (inactive) | 0.258 (inactive) | 0.238 (inactive) | -1.2 | -0.276 |
| COC(=O)[C@@]1(Cc2ccc(OC)cc2)[C@H]2c3cc(C(=O)N4CCCC4)n(Cc4ccsc4Br)c3C[C@H]2CN1C(=O)c1ccccc1 | -1.78 | 0.567 (inactive) | -8.06 (active) | 0.276 (inactive) | 0.576 (inactive) | -0.0289 (inactive) | -0.0187 (inactive) | 0.126 (inactive) | -4.31 | 0.244 |
| C=CCOC(=O)[C@@H]1[C@H]2C(=O)O[C@H](c3ccccc3)[C@H](c3ccccc3)N2[C@H](c2ccc(OCCOC(=O)[C@@H]3C[C@@H]4C(=O)N[C@@H](Cc5ccccc5)C(=O)N4[C@@H]3c3ccc(O)cc3)cc2)[C@@]12C(=O)Nc1ccc(I)cc12 | -0.437 | 0.963 (inactive) | 0.372 (inactive) | -0.0246 (inactive) | 2.1 (inactive) | 1.91 (inactive) | -0.0033 (inactive) | -1.53 (inactive) | 0.411 | 0.104 |
| N#Cc1ccc(NN2C(C(O)c3c(F)cccc3Cl)C=CC3C(=O)N(c4ccccc4)C(=O)C32)cc1 (stereo not given) | -1.31 | 0.566 (inactive) | -0.392 (inactive) | 1.67 (inactive) | 1.01 (inactive) | -0.0762 (inactive) | -0.731 (inactive) | -0.445 (inactive) | -0.739 | 0.585 |
| CO[C@H]1O[C@H](CO)[C@@H](OC(=O)Nc2ccc(Br)cc2)[C@H](OC(=O)c2cc3ccccc3[nH]2)[C@H]1OC(=O)c1cc2ccccc2[nH]1 | -3.36 | -0.98 (inactive) | -2.32 (inactive) | -1.2 (inactive) | 1.16 (inactive) | -1.02 (inactive) | 1.21 (inactive) | 1.78 (inactive) | -4.77 | -0.0011 |
| COCCOC(=O)N1C(=O)[C@@]2(c3cc(C#Cc4ccc(OC)cc4)ccc31)[C@H](C(=O)N1CCCCCCC1)[C@H]1C(=O)O[C@H](c3ccccc3)[C@H](c3ccccc3)N1[C@@H]2c1ccc(OCCO)cc1 | 0.73 | 0.777 (inactive) | 1.15 (inactive) | -1.37 (inactive) | 3.3 (inactive) | 0.262 (inactive) | 1.11 (inactive) | 2.25 (inactive) | 0.425 | 0.47 |
| CC1CC/C=C\[C@H]2OC34C=CCN(c5ccc(Cl)cc5)C(=O)[C@H]3N(CCO)C(=O)[C@]4(C)C2C(=O)O1 (stereo not given in full) | -0.349 | -0.152 (inactive) | -1.13 (inactive) | -0.0582 (inactive) | 0.0962 (inactive) | -0.245 (inactive) | -0.135 (inactive) | -0.672 (inactive) | 0.102 | -0.0785 |
| CCOc1cc(C(O)C2C=CC3C(=O)N(c4ccccc4)C(=O)C3N2Nc2ccccc2)ccc1O (stereo not given) | -0.147 | -2.46 (inactive) | -1.07 (inactive) | 0.392 (inactive) | 1.1 (inactive) | 1.16 (inactive) | -0.345 (inactive) | -0.649 (inactive) | -0.0963 | -0.189 |
| CC(C)(C)OC(=O)CC[C@]1(C(=O)O)N=C(c2ccc(OCCCO)cc2)O[C@H]1c1ccccc1N=[N+]=[N-] | 0.144 | -0.278 (inactive) | -1.32 (inactive) | -0.533 (inactive) | 0.286 (inactive) | -0.715 (inactive) | 0.0508 (inactive) | 0.49 (inactive) | 0.056 | 0.0989 |
| CC(C)(C)OC(=O)CC[C@@]12N=C(c3ccc(OCCCO)cc3)O[C@@H]1c1ccccc1N(CCS(=O)(=O)c1ccccc1)C2=O | -0.223 | 0.508 (inactive) | -1.95 (inactive) | -0.298 (inactive) | 0.218 (inactive) | 1.44 (inactive) | 1.25 (inactive) | 1.56 (inactive) | -0.835 | 0.0801 |
| CC(=O)NCCCC[C@@H]1NC(=O)[C@@H]2C[C@H](C(=O)NCCCCCCNC(=O)CS)[C@H](c3cccc(OCCO)c3)N2C1=O | -0.396 | 0.174 (inactive) | -0.449 (inactive) | -0.424 (inactive) | 0.752 (inactive) | -0.407 (inactive) | 0.293 (inactive) | 0.367 (inactive) | -1.05 | -0.0791 |
| CC(=O)NCCCC[C@@H]1NC(=O)[C@@H]2C[C@H](C(=O)NCCCCN(C)C)[C@H](c3cccc(OCCO)c3)N2C1=O | 1.03 | 0.108 (inactive) | -0.721 (inactive) | -0.446 (inactive) | -0.875 (inactive) | 0.0173 (inactive) | 0.374 (inactive) | 0.313 (inactive) | 0.507 | -0.404 |
| C=CCNC(=O)[C@H]1[C@@H]2C(=O)O[C@@H](c3ccccc3)[C@@H](c3ccccc3)N2[C@@H](c2ccccc2OCCO)[C@]12C(=O)Nc1ccc(C#CC3=CCCCC3)cc12 | -2.93 | 1.97 (inactive) | -8.87 (active) | 0.266 (inactive) | 1.89 (inactive) | 3.11 (inactive) | -0.639 (inactive) | -0.0547 (inactive) | -7.09 | 0.112 |
| COCC(=C=CC[C@@H](O)c1ccccc1OCCO)C[C@@H](O)c1cc(Cl)cc(Cl)c1O | -0.127 | -2.33 (inactive) | -0.541 (inactive) | -1.31 (inactive) | 0.26 (inactive) | 0.216 (inactive) | -0.259 (inactive) | -0.424 (inactive) | -0.394 | -0.0553 |
| C=CCNC(=O)[C@@H]1[C@H]2C(=O)O[C@H](c3ccccc3)[C@H](c3ccccc3)N2[C@H](c2ccc(OCCO)cc2)[C@@]12C(=O)Nc1ccc(C#CCCO)cc12 | -0.13 | 1.02 (inactive) | -0.185 (inactive) | -1.24 (inactive) | 1.66 (inactive) | -0.114 (inactive) | -0.194 (inactive) | 0.184 (inactive) | -0.114 | -0.157 |
| O=C1O[C@H](c2ccccc2)[C@H](c2ccccc2)N2[C@H]1[C@@H](C(=O)NC[C@H](O)c1ccccc1)[C@]1(C(=O)Nc3ccccc31)[C@H]2c1ccc(OCCO)cc1 | 0.293 | 1.3 (inactive) | -2.05 (inactive) | 0.0379 (inactive) | 4.04 (inactive) | 3.05 (inactive) | 0.0797 (inactive) | 0.0403 (inactive) | -3.16 | -0.0272 |
| C=CCC(OC(C)=O)[C@@H]1[C@@H](N(Cc2ccc(-c3cccc(C(F)(F)F)c3)o2)C(=O)c2ccc(-c3ccccc3)cc2)c2cc(OCCCO)ccc2N1C(=O)c1ccc(-c2ccccc2)cc1 (stereo not given in full) | -0.645 | 1.03 (inactive) | 0.0516 (inactive) | 0.0524 (inactive) | 0.268 (inactive) | 0.609 (inactive) | -0.386 (inactive) | -0.487 (inactive) | 0.0033 | 0.0471 |
| COCC(=C=CC[C@H](O)c1ccccc1OCCO)C[C@H](O)c1cc(Cl)cc(Cl)c1O | -1.18 | -19 (active) | -0.627 (inactive) | -9.33 (active) | -0.0828 (inactive) | -22.2 (active) | 0.275 (inactive) | 0.0273 (inactive) | -0.207 | -0.0559 |
| CCOC(=O)C=Cc1cc([N+](=O)[O-])ccc1O | -0.495 | -4.86 (inactive) | -0.912 (inactive) | -4.74 (inactive) | -0.501 (inactive) | 0.11 (inactive) | -0.238 (inactive) | -1.13 (inactive) | -0.688 | 0.193 |
| COCCOC(=O)N1C(=O)[C@@]2(c3cc(C#CC4=CCCCC4)ccc31)[C@H](c1ccc(O)cc1)N1[C@H](c3ccccc3)[C@H](c3ccccc3)OC(=O)[C@H]1[C@@H]2C(N)=O | -0.74 | -0.167 (inactive) | -1.85 (inactive) | -1.06 (inactive) | 0.318 (inactive) | 0.654 (inactive) | 0.066 (inactive) | 0.552 (inactive) | -2.95 | 0.0435 |
| CC(C)N1C(=O)[C@@]2(Cc3ccccc31)c1ccccc1C(=O)N(C1CCCCC1)[C@H]2c1ccc(CO)cc1 | 2.02 | -0.536 (inactive) | 0.843 (inactive) | -18.9 (active) | -0.255 (inactive) | -0.719 (inactive) | 0.589 (inactive) | 0.443 (inactive) | 0.917 | -0.209 |
| CC(C)(C)C(=O)N[C@@H](c1ccc(Cl)cc1)[C@]1(C)C[C@H]1C1CCCCC1 | -0.608 | -0.507 (inactive) | -0.385 (inactive) | -0.554 (inactive) | 1.03 (inactive) | 0.473 (inactive) | -0.196 (inactive) | -0.27 (inactive) | -0.231 | 0.261 |
| [N-]=[N+]=NCc1ccccc1C[C@]1(C(=O)NCC(O)CO)N=C(c2ccc(OCCCO)cc2)O[C@H]1c1ccccc1 (stereo not given in full) | -0.237 | -1.16 (inactive) | -0.525 (inactive) | 0.105 (inactive) | 0.826 (inactive) | 0.125 (inactive) | -0.376 (inactive) | -0.193 (inactive) | -0.977 | 0.035 |
